pPAFAH FP inh = pPAFAH (human) enzyme inhibition. recombinant pPAFAH, FP-rhodamine probe fluorescence polarization. hit rate 1.5% among 330,000. inhibition, % at 3.39 µM;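 active = inhibition above the mean inhibition across the screen plus 3 SD, cut at about 25% in these data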;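 note: inhibitors block binding of the rhodamine activity-based probe so polarization drops; 0% = enzyme with DMSO and 100% = wells lacking pPAFAH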
Target sequence (Q13093 whole entry, looked up): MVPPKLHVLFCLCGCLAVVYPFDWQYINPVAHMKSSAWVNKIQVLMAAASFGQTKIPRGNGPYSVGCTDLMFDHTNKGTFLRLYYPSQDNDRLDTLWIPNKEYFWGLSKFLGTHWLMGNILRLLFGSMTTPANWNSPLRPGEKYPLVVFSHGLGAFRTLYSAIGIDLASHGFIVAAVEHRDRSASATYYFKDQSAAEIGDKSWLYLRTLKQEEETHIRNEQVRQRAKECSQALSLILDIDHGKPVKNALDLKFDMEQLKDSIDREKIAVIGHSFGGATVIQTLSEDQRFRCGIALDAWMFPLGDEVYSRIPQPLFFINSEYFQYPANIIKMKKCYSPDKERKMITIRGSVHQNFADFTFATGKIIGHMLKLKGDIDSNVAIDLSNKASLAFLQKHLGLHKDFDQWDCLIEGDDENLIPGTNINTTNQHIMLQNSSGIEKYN
PKA-R2B act = PKA-R2B complex activation. P22694+P31323. PKA-R2B holoenzyme dissociation, Cy5-IP20 fluorescence polarization; R2B truncated from residue 108, S112A mutant; 0% DMSO only, 100% 113 µM cGMP. activation, % at 11.4 µM. hit rate 0.079% among 340,000. AID 504700;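 active = activation above a cutoff set at the mean over all compounds plus 3 SD, cut at about 18% in these data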;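 note: higher means more holoenzyme dissociation and a rise in polarization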
PKA-R1A act = activates the PKA-R1A holoenzyme complex; PKA-R1A dissociation, Cy5-IP20 fluorescence polarization; scaled: DMSO 0%, 113 µM cGMP 100%; P00514+P68181; activation, % at 11.4 µM; hit rate 0.083% among 340,000;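 active = percent activation above the mean of all tested compounds plus 3 SD, cut at about 19% in these data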;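 note: higher means more PKAc released from R1A so a rise in polarization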
PAFAH1B3 FP inh = inhibitors of human PAFAH1B3 | Q15102 | recombinant PAFAH1B3, FP-rhodamine probe, fluorescence polarization | inhibition, % at 3.39 µM | hit rate 0.28% among 340,000;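 active = inhibition above the screen-wide average of all tested compounds plus 3 SD, cut at about 25% in these data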;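 note: 0% = enzyme with DMSO only and 100% = wells lacking PAFAH1B3 protein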
PAFAH2 inh = PAFAH2 (human) inhibition | Q99487 | recombinant PAFAH2, FP-rhodamine activity probe, fluorescence polarization | inhibition, % at 3.39 µM | hit rate 0.99% among 340,000 | AID 492956;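 active = inhibition above the mean over all tested compounds plus 3 SD, cut at about 30% in these data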;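 note: inhibitors block probe labeling of enzyme so polarization drops; 0% = enzyme with DMSO and 100% = wells lacking PAFAH2 protein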
PAFAH1B2 inh = PAFAH1B2 (human) inhibition; hit rate 1.2% among 340,000; inhibition, % at 3.39 µM; recombinant PAFAH1B2, FP-rhodamine activity probe, fluorescence polarization; P68402;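 active = inhibition above the mean of all tested compounds plus 3 SD, cut at about 24% in these data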;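 note: 0% = enzyme with DMSO and 100% = wells lacking PAFAH1B2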
Target sequence (P68402 whole entry, looked up): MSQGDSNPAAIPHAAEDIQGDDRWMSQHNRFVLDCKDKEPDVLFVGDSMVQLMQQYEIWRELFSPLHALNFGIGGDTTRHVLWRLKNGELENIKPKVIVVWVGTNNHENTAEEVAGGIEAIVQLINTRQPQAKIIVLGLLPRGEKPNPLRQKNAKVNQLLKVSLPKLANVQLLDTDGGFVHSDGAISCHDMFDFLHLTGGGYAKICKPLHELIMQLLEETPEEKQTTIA
R2B FP artifact = counter-screen for PKA-R2B activators: fluorescence polarization artifacts; shares compounds with PKA-R2B act; FP artifact counterscreen; activation, % at 11.4 µM; hit rate 6% among 270; in the data active = activation above about 20%;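 note: Cy5 labelled IP20 peptide probe with compound but no PKA protein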
PKA-R2B confirm = PKA-R2B complex activation, confirmation | shares compounds with PKA-R2B act | fluorescence polarization | activation, % at 11.4 µM | hit rate 9% among 270; in the data active = activation above about 19%
An asterisk follows results filed as active; / = no result given. Most compounds without a hit are left out; they make up all but 2.6% or so of the library.

SMILES	pPAFAH FP inh	PKA-R2B act	PKA-R1A act	PAFAH1B3 FP inh	PAFAH2 inh	PAFAH1B2 inh	R2B FP artifact	PKA-R2B confirm
CCOc1ccc2ccccc2c1/C=N/NC(=O)CNC(=O)c1ccccc1F	7.0	-3.3	1.1	2.1	-7.4	-3.9	/	/
O=C(NCCC(=O)N1CCCC1)c1ccccc1Cl	4.1	-2.9	-1.1	4.5	4.4	-3.9	/	/
Brc1ccc(/C=N/Nc2ncnc3c2cnn3Cc2ccccc2)cc1	0.3	21.6*	-4.2	5.1	-0.4	2.5	-1.0	3.1
CC1=CC2=NC(=O)CC(C)(C(=O)N(CC(=O)NC(C)(C)C)C3CCCC3)N2C=C1 (configuration not stated)	-1.4	22.3*	-3.9	4.0	-2.9	-1.2	-1.2	-1.1
CCOc1ccc(CC2NCCc3cc(OCC)c(OCC)cc32)cc1OCC (configuration not stated)	3.6	19.8*	7.8	4.1	-0.8	-1.8	2.4	4.5
Cc1ccc(C(C)C)c(O)c1C(=O)O	/	18.6*	-3.8	-6.5	1.5	1.5	5.2	2.3
Cc1ccc(S(=O)(=O)N2CCC(C)CC2)cc1[N+](=O)[O-]	/	-15.4	-3.4	-3.0	-10.2	18.7	/	/
CCOC(=O)N1CCC(Nc2c(NCCCN(C)Cc3ccccc3)c(=O)c2=O)CC1	-0.2	20.1*	10.0	10.5	5.3	4.9	0.4	1.9
CC(=O)NS(=O)(=O)c1ccc(N=NN2CCOCC2)cc1	2.0	23.3*	2.5	-0.3	-5.3	0.5	1.4	9.5
COCC(=O)Nc1cccc(C(F)(F)F)c1	8.1	19.2*	5.9	-0.2	1.4	1.5	-0.4	-1.1
COc1cccc(/C=C/C(=O)OCC(=O)NC2CCCCCC2)c1	/	0.1	-12.5	/	/	/	/	/
COc1ccc(S(=O)(=O)Nc2ccc(NC(C)=O)cc2)cc1Br	3.4	22.4*	1.7	1.1	1.7	6.5	2.2	3.3
COC(=O)[C@@H](NC(=O)c1ccc(OC2CCN(Cc3ccccn3)CC2)cc1)C(C)C	1.2	19.5*	6.5	1.4	-12.7	-1.0	-1.3	-1.6
CCOc1cc(NCc2ccccc2)c2ncn(C(C)C)c2c1	22.3	-22.6	-1.3	0.8	12.6	12.0	/	/
Cc1cccc(CC(=O)NCCN2CCOCC2)c1	4.0	-3.7	-5.4	1.8	2.8	3.0	/	/
CCOC(=O)c1ccc(N(C(=O)CNC(=O)c2ccco2)C(C(=O)NCC2CCCO2)c2ccc(OC)c(OC)c2)cc1 (configuration not stated)	0.6	19.3*	7.1	-4.7	2.4	1.0	2.0	-1.6
Cc1cc(C)c(NS(=O)(=O)c2ccc3c(c2)NC(=O)CCS3)c(C)c1	1.4	-0.8	-3.4	2.1	4.7	4.1	/	/
C[C@H](CO)N1C[C@H](C)[C@@H](CN(C)Cc2ccc(C(=O)Nc3ccccc3N)cc2)Oc2c(NC(=O)C3CCCCC3)cccc2C1=O	6.5	-3.4	4.8	6.7	-4.5	3.9	/	/
Cc1nn(CC(=O)OCC(=O)Nc2ccccc2[N+](=O)[O-])c(C)c1[N+](=O)[O-]	-0.6	18.5*	4.3	0.1	1.6	5.0	-1.2	2.9
COc1cccc(Nc2nc(NCCO)nc(N3CCCC3)n2)c1	2.5	22.0*	7.2	16.4	10.1	3.1	-1.2	1.1
O=C(CCl)N1CCN2C(=O)c3ccccc3C12c1ccc(Cl)cc1 (configuration not stated)	-0.8	0.2	6.7	10.3	2.5	4.3	/	/
C=CCn1c(SC2CCOC2=O)nc2sc(C)c(C)c2c1=O (configuration not stated)	8.2	-8.0	-11.4	5.8	2.6	1.8	/	/
O=C(NC1CCCCC1)c1ccc(Br)o1	4.3	18.4*	-8.9	6.0	-6.1	3.0	-3.2	2.4
Cc1ccc(NS(=O)(=O)c2cc(Br)cnc2N)c(Cl)c1	-5.5	-7.8	-0.4	11.1	4.4	1.1	/	/
CCOC(=O)c1cc(-c2ccccc2C)n(CC2CC(c3ccc(OC)cc3)=NO2)n1 (configuration not stated)	6.2	-11.0	3.2	10.8	-4.5	3.0	/	/
SMILES	pPAFAH FP inh	PKA-R2B act	PKA-R1A act	PAFAH1B3 FP inh	PAFAH2 inh	PAFAH1B2 inh	R2B FP artifact	PKA-R2B confirm
O=C(/C=C/c1ccc([N+](=O)[O-])cc1)Nc1cccc(C(=O)Nc2ccccc2C(=O)O)c1	-5.8	5.9	-6.3	15.5	0.0	0.3	/	/
O=S(=O)(Nc1cc2nc3ccccc3nc2n1Cc1ccccc1)c1ccc(Cl)cc1	14.2	21.8*	-5.2	62.6*	66.4*	46.8*	1.4	7.2
O=C(COC(=O)CCNS(=O)(=O)c1ccccc1)NC1CC1	9.3	18.8*	-1.8	6.4	2.4	-3.7	3.8	0.2
Cc1cc(C)c(OCCn2ccnc2)c(C)c1	/	18.4*	-8.4	6.4	-7.3	3.1	7.5	6.9
CC(OC(=O)CCCC(=O)Nc1ccc(F)cc1)C(=O)c1ccccc1 (configuration not stated)	-0.5	-8.5	-4.0	-0.8	-1.2	3.8	/	/
NC(=O)CC1C(=O)N(c2ccccc2)C(=S)N1NC(=O)c1ccccc1 (configuration not stated)	/	-0.9	17.9	3.0	-1.8	-0.2	/	/
NS(=O)(=O)c1ccc(CCNC(=O)c2ccc(Cl)c(S(=O)(=O)N3CCCCC3)c2)cc1	7.0	18.4*	-0.2	2.4	3.0	0.2	4.1	5.5
Cc1ccc2c(CC(=O)O)coc2c1	3.6	19.1*	7.5	1.8	5.5	5.8	-0.1	-0.6
O=C(CSCC(=O)Nc1nccs1)Nc1ccccc1	6.4	-1.5	1.1	2.0	1.8	5.9	/	/
CC(OC(=O)c1ncc(Cl)c(Cl)c1Cl)C(=O)NC1CCCCC1C (configuration not stated)	5.0	-3.9	-7.1	7.9	2.0	9.0	/	/
O=C(COC(=O)CNC(=O)c1ccccc1F)Nc1ccc2[nH]c(=O)[nH]c2c1	1.2	-11.2	-13.9	4.8	-9.1	0.6	/	/
CCN(C(=O)COC(=O)C(C)(C)Oc1ccc(Cl)cc1)c1c(N)n(Cc2ccccc2)c(=O)[nH]c1=O	/	-4.5	-9.5	8.5	-5.5	1.0	/	/
OCC[C@@H]1C[C@@H](O)[C@H](O)[C@@]2(Cc3ccccc3CCO2)O1	-1.0	21.3*	-10.7	5.2	6.5	1.6	0.7	0.5
CCOc1ccc(NC(=O)CSc2nnnn2-c2ccc(C(N)=O)cc2)cc1	2.1	20.8*	-13.3	7.5	4.7	4.2	2.3	-0.6
CC(C)(C)NC(=O)[C@@H]1CN(Cc2cccnc2)CCN1C[C@@H](O)C[C@@H](Cc1ccccc1)C(=O)N[C@H]1c2ccccc2C[C@H]1O	0.6	-2.5	-4.5	15.4	5.3	-0.2	/	/

Bioassay records deposited in PubChem BioAssay by The Scripps Research Institute Molecular Screening Center.
